Drawing on PubChem BioAssay (NCATS), this text covers Potency for 40 compounds.

Inconclusive results are not listed. Where a call stands in place of a potency, no number is given. The source made the active and inactive calls. Calls follow the shape of the dose curve; as a rule, active = well fitted cell-killing curve with a large enough effect; inconclusive = small, poorly fitted or top-dose-only effect, or effect the other way; inactive = no such curve, though single readings can be large or run the other way.
Potency is read from the fitted curve at half-maximal effect.

The assay can be described thus: Quantitative High-Throughput drug screen in 47 multiple myeloma cell lines against the NCATS MIPE library collection: FR4_PLB cell viability assay (AID 1918924; also: nearly all actives have a fitted effect of over 35% in size). The settings on record: FR4_PLB myeloma cells viability, CellTiter-Glo ATP, 48 h; series mostly up to 45.8 µM. From the text:
PI: Beverly A. Mock Ph.D.
Laboratory of Cancer Biology and Genetics,
Center for Cancer Research, National Cancer Institute,
National Institute of Health, Bethesda, Maryland
Drug resistance and disease progression are common in multiple myeloma (MM) patients, underscoring the need for new therapeutic combinations. […] We hypothesized that effective combinations would reduce MYC expression and enhance p16 activity. […] These preclinical data identify potentially useful drug combinations for evaluation in drug-resistant MM and reveal potential mechanisms of combined drug sensitivity.
Described herein is the primary MIPE qHTS used to cherrypick compounds. Validated compounds were then further tested for potential synergistic activiy.
[1] Peat TJ, Gaikwad SM, Dubois W, Gyabaah-Kessie N, Zhang S, Gorjifard S, Phyo Z, Andres M, Hughitt VK, Simpson RM, Miller MA, Girvin AT, Taylor A, Williams D, D'Antonio N, Zhang Y, Rajagopalan A, Flietner E, Wilson K, Zhang X, Shinn P, Klumpp-Thomas C, McKnight C, Itkin Z, Chen L, Kazandijian D, Zhang J, Michalowski AM, Simmons JK, Keats J, Thomas CJ, Mock BA. Drug combinations identified by high-throughput screening promote cell cycle transition and upregulate Smad pathways in myeloma. Cancer Lett. 2023 Aug 1;568:216284. doi: 10.1016/j.canlet.2023.216284. Epub 2023 Jun 24. PMID: 37356470; PMCID: PMC10408729.
SEQUENCE No. (e.g., 1, 2, 3, etc.); […] (e.g., Cells, Incubation, Reagent, etc.); VALUE and DESCRIPTION.
1; Cells; 5 uL; white, solid bottom 1536-well Greiner assay plate.
2; Compounds; 23 nL; Kalypsis pin tool (Wako USA) equipped with a 1536-well pin head to transfer to the assay plates.
3; Incubation; 48 hours; 37C incubation.
4; Reagent;5uL; CellTiter Glo (Promega).
5; Detector; 425V; Luminescence; Viewlux PerkinElmer.
NOTES (numbers refer to Sequence numbers above)
1. The cell-based screening methods employed in this study were like those previously published. Briefly, the corresponding myeloma cell lines were screened in 1,536-well plates with 500 cells, 5-uL per well for inhibition of cell viability (assessed by measuring ATP levels with CellTiterGlo).
2. NCATS MIPE 4.0 library of approved and investigational drugs were added using the Kalypsis pin tool. Wells treated with DMSO only for 100% viability and media only wells for 0% viability were used as controls.
3. The assay plates were covered and incubated for 48 hours in a 37C, 5% CO2 incubator with controlled humidity.
4. After 48 hours, CellTilter-GloTM luminescent substrate mix (Promega) reagent was added to the assay plate and plates we incubated for 5 min at room temperature.
5. Signal was measured as median relative luminescence units on a ViewLux (PerkinElmer) multiplate reader.
[1] Heske CM, Davis MI, Baumgart JT, Wilson K, Gormally MV, Chen L, Zhang X, Ceribelli M, Duveau DY, Guha R, Ferrer M, Arnaldez FI, Ji J, Tran HL, Zhang Y, Mendoza A, Helman LJ, Thomas CJ. Matrix Screen Identifies Synergistic Combination of PARP Inhibitors and Nicotinamide Phosphoribosyltransferase (NAMPT) Inhibitors in Ewing Sarcoma. Clin Cancer Res. 2017 Dec 1;23(23):7301-7311. doi: 10.1158/1078-0432.CCR-17-1121. Epub 2017 Sep 12. PMID: 28899971; PMCID: PMC6636827.
(In general: Cellular ATP, detected with luciferase, serves as a proxy for viable cell number.)
With `CN(CC=CC#CC(C)(C)C)Cc1cccc2ccccc12`, the Potency result was “inactive”. With `Cn1c(=O)c(-c2c(Cl)cccc2Cl)cc2cnc(Nc3cccc(C(=O)O)c3)nc21` the figure was 5.26 µM (active); with `O=c1[nH]c(=O)n([C@H]2C[C@@H](O)[C@@H](CO)O2)cc1C(F)(F)F`, “inactive”. Next, `CN1CCN2c3ncccc3Cc3ccccc3C2C1` (stereo not given): “inactive”. With `COC1CCC(C(=O)c2ccc3nc4c(cc3c2)CCCO4)CC1` (stereo not given) the figure was 26.4 µM (active); with `CCOC(=O)[C@@H](N)CCC(=O)N[C@@H](CSCc1ccccc1)C(=O)N[C@@H](C(=O)OCC)c1ccccc1`, “inactive”; with `COc1ccc(CCC(=O)Nc2nc3ccc(Cl)cc3s2)cc1OC`, “inactive”. Turning to `CO[C@H]1/C=C\O[C@@]2(C)Oc3c(C)c(O)c4c(O)c(c(C=NN5CCN(C6CCCC6)CC5)c(O)c4c3C2=O)NC(=O)C(C)=CC=C[C@H](C)[C@H](O)[C@@H](C)[C@@H](O)[C@@H](C)[C@H](OC(C)=O)[C@H]1C`, the Potency was 0.372 µM (active). Next, `N#CC(=C1Nc2ccccc2S1)c1ccnc(OCc2ccc(CN3CCOCC3)cc2)n1`: 23.5 µM (active). As to `C[C@@H](NC(=O)c1ncnc(N)c1Cl)c1ncc(C(=O)Nc2cc(C(F)(F)F)c(Cl)cn2)s1`, the Potency was 14.8 µM (active).

Turning to `CC(=O)Nc1cccc(-n2c(=O)n(C3CC3)c(=O)c3c(Nc4ccc(I)cc4F)n(C)c(=O)c(C)c32)c1`, the Potency is 0.743 µM (active). For `O=C1NC(=O)C(c2cnc3ccccn23)=C1c1cn2c3c(cccc13)CN(C(=O)N1CCOCC1)CC2`, the Potency is 0.0053 µM (active).

As to `O=C(Nc1ncc(SCCN2CCCC2)s1)[C@]1(c2ccc(S(=O)(=O)C3CC3)cc2)C[C@@H]1C1CCCCC1`, the Potency is 18.7 µM (active). As for `CO[C@H]1O[C@@H]2O[C@@]3(C)CC[C@@H]4[C@@H](C)CC[C@@H]([C@H]1C)[C@@]24OO3`, the Potency entry was “inactive”. With `CNC1[C@H](O)C(O[C@@H]2C(O)C(O[C@H]3O[C@H]([C@@H](C)NC)CC[C@H]3N)[C@@H](N)C[C@H]2N)OC[C@]1(C)O` (stereo not given in full) the entry was “inactive”; with `CN1C(=O)C[C@H](C(=O)N[C@@H](Cc2cnc[nH]2)C(=O)N2CCC[C@@H]2C(N)=O)NC1=O`, “inactive”; with `C[C@@H](O)[C@H]1C(=O)N2C(C(=O)OCOC(=O)C(C)(C)C)=C(SC3CN(C4=NCCS4)C3)[C@H](C)[C@H]12`, “inactive”. Next, `CC(C)C[C@@H](N)[C@H](O)C(=O)N[C@H](C(=O)N[C@H](C(=O)N[C@@H](CC(=O)O)C(=O)O)C(C)C)C(C)C`: “inactive”.

On to `O=C(c1ccc(C(=O)N2CCC(N3CCCC3)CC2)c(Nc2ccccc2)c1)N1CCC(N2CCCC2)CC1`, for which the Potency result is “inactive”. `CCCCC[C@H](O)C=C[C@H]1[C@H](O)CC(=O)[C@H]1CC=CCCCC(=O)O`: the Potency entry is “inactive”. With `COc1cc2nccc(Oc3ccc(NC(=O)Nc4ccc(F)cc4F)c(F)c3)c2cc1OC` the entry was “inactive”; with `CC(=O)OCC(=O)[C@@]12OC(C)(C)O[C@H]1C[C@H]1[C@@H]3C[C@H](F)C4=CC(=O)C=C[C@]4(C)[C@@]3(F)[C@@H](O)C[C@@]12C`, “inactive”; with `CCNC(=O)CCCC=CC[C@@H]1[C@H](C=CC(O)CCc2ccccc2)[C@@H](O)C[C@@H]1O` (stereo not given in full), “inactive”. In the case of `COC(=O)Nc1ccc(-c2nc(N3CCOCC3)c3cnn(C4CCN(C(=O)OC)CC4)c3n2)cc1`, the Potency is 1.05 µM (active). With `CN[C@H]1[C@@H](O[C@@H]2[C@H](O[C@@H]3[C@@H](O)[C@@H](O)[C@@H](N=C(N)N)[C@@H](O)[C@@H]3N=C(N)N)O[C@H](C)[C@@]2(O)C=O)O[C@@H](CO)[C@@H](O)[C@H]1O` the entry was “inactive”. Next, `FC(F)(F)c1ccc(C=Cc2nc(COc3ccc(CCCCn4ccnn4)cc3)co2)cc1`: 0.0662 µM (active); `O=C(O)C1=CO[C@@H](O[C@@H]2O[C@H](CO)[C@H](O)[C@H](O)[C@H]2O)[C@@H]2C(CO)=CC[C@H]12`: “inactive”. Next, `O=C(O)c1ccc(O)c2ncc(N3CCOCC3)cc12`: “inactive”; `Cn1c(=O)c(Oc2ccc(F)cc2F)cc2cnc(NC3CCOCC3)nc21`: “inactive”; `CCNC(=O)Nc1ccc(Oc2ncnc(N)c2C=NOC)cc1Cl`: 3.72 µM (active).

Turning to `O=C(c1ccc(F)c(F)c1Nc1ccc(I)cc1F)N1CC(O)([C@H]2CCCCN2)C1`, the Potency is 20.9 µM (active). Take `COc1ccc(-c2cc3nccn3c(Nc3ncccc3C(N)=O)n2)cc1OC`: the Potency is 3.32 µM (active).

In the case of `O[C@@H](COc1cccc2ncccc12)CN1CCN(C2c3ccccc3[C@@H]3[C@H](c4ccccc42)C3(F)F)CC1` (stereo not given in full), the Potency is 23.5 µM (active). On to `Cc1cnc(-c2cc(N3CCN(C(=O)CCS(C)(=O)=O)CC3)ncc2Cl)c(C)c1`, for which the Potency result is “inactive”.

Regarding `CON(C)C(=O)N1N=C(c2cc(F)ccc2F)S[C@]1(CCCN)c1ccccc1`, the Potency result was “inactive”. Next, `COc1cc2ncn(-c3cc(OCc4ccccc4S(C)(=O)=O)c(C#N)s3)c2cc1OC`: “inactive”. With `COc1cccc(OC)c1-c1cc(C(=O)NC2(C(=O)O)C3CC4CC(C3)CC2C4)nn1-c1ccnc2cc(Cl)ccc12` (stereo not given) the entry was “inactive”; with `C[C@H]1O[C@@H](n2cc(F)c(=O)[nH]c2=O)[C@H](O)[C@H]1O`, “inactive”. Next, `CCCCC[C@H](O)C=C[C@H]1[C@H](O)CC(=O)[C@H]1CCCCCCC(=O)O`: “inactive”; `CC(C)CNc1ccnc(NCc2csc(-c3ccccc3)n2)n1`: 16.6 µM (active).
